Test results: PubChem BioAssay AID743449 (Broad Institute, 2014)
Several values for one entry are separate records, joined by “and”; a condition that tells them apart may be missing. Equal values may be shown once. Among all 9,900 compounds or so, about 90 (0.9%) were called active. Roughly 2% stayed inconclusive and do not appear here. This is one part of a sample in which actives are shown more often than they occur. Unmarked numbers belong to inactive results.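 Rule for the calls: active = mean normalized replicate activity at least 50 and at least half of replicates each reaching 50; inconclusive = only one of the two criteria met; inactive = neither criterion met.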

Assay: YAP1 pathway inhibitors via CTGF transcript, primary screen, DLD1 colon cancer cells, RT-qPCR, single point (AID 743449);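 note: 0% = neutral control wells and 100% = dasatinib control wells; higher means stronger suppression of CTGF expression like dasatinib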
Details: DLD1 CTGF mRNA qPCR, 24 h; at 12.5 µM; active compounds read high

SMILES	inhibition
C[C@@H]1CN([C@H](C)CO)C(=O)c2ccccc2-c2ccccc2CO[C@@H]1CN(C)Cc1cccnc1	-8.82%
O=C(NCc1cccc(F)c1)[C@H]1[C@H](CO)[C@H]2Cn3c(ccc(-c4ccncc4)c3=O)[C@@H]1N2CC1CC1	-29.8%
C[C@@H]1CCCCO[C@@H](CN(C)Cc2ccc(C(=O)O)cc2)[C@H](C)CN([C@H](C)CO)C(=O)c2cc(N(C)C)ccc2O1	-3.21%
Cc1ccc(S(=O)(=O)N[C@H]2C=C[C@H](CC(=O)NCc3ccc(Cl)c(Cl)c3)O[C@@H]2CO)cc1	-5.24%
COc1ccccc1-c1ccc2c(c1)[C@H]1[C@H](CCN1S(=O)(=O)c1ccc(C)cc1)[C@@H](CO)N2	17.3%
C[C@@H]1CN([C@H](C)CO)C(=O)CCCn2nncc2CO[C@H]1CN(C)C(=O)c1cc(-c2ccccc2)on1	-10.9%
C[C@H](CO)N1C[C@H](C)[C@H](CN(C)C(=O)Nc2ccc(-c3ccccc3)cc2)OCc2ccccc2-c2ccccc2C1=O	28.1%
CNC[C@@H]1OCCCC[C@H](C)Oc2ccc(NS(=O)(=O)c3ccc(F)cc3)cc2C(=O)N([C@@H](C)CO)C[C@H]1C	-4.63%
C[C@H]1CN([C@@H](C)CO)C(=O)c2ccccc2-c2ccccc2CO[C@H]1CN(C)Cc1ccccc1C(F)(F)F	12.5%
CCS(=O)(=O)N1CC(=O)N2[C@H](CO)[C@@H](c3ccc(C4=CCCCC4)cc3)[C@@H]2C1	0.977%
C[C@@H]1CN([C@H](C)CO)C(=O)Cc2cc(N(C)C)ccc2O[C@H]1CN(C)Cc1ccc(-c2ccccc2)cc1	-24.6%
C[C@@H]1CN([C@@H](C)CO)C(=O)c2ccccc2-c2ccccc2CO[C@H]1CN(C)S(=O)(=O)c1cn(C)cn1	-9.13%
C[C@H](CO)N1C[C@H](C)[C@H](CN(C)C(=O)Nc2ccc(-c3cccs3)cc2)OCc2cnnn2CCCC1=O	13.8%
OC[C@@H]1[C@H](c2ccc(C#Cc3ccccc3F)cc2)[C@@H]2CN(CC3CCOCC3)CCCCN12	-33.6%
CN(C)CC(=O)N1CC2(C1)[C@H](c1ccccc1)[C@H](CO)N2S(C)(=O)=O	-45.5%
CCCNC(=O)N1C[C@@H]2[C@H](c3ccccc31)[C@@H](CO)N2Cc1cccc(OC)c1	-37.6%
C[C@H]1CN([C@@H](C)CO)C(=O)CCCn2nncc2CO[C@H]1CN(C)C(=O)Nc1ccc2c(c1)OCCO2	-11.1%
NCC[C@H]1CC[C@@H](NC(=O)NC2CCCCC2)[C@H](CO)O1	53% (active)
CN1C(=O)c2cc(NC(=O)NCc3ccccc3)ccc2OC[C@@H]2O[C@@H](CC(=O)NCC3CCCCC3)CC[C@H]21	-20.9%
C[C@@H]1CN([C@H](C)CO)C(=O)Cc2cc(NS(=O)(=O)c3cccs3)ccc2O[C@@H]1CN(C)CC1CCCCC1	1.75%
Cc1ccc(S(=O)(=O)N2CC[C@@H]3[C@H]2c2cc(-c4cccc(C(=O)N(C)C)c4)ccc2N[C@@H]3CO)cc1	68.4% (active)

SMILES	inhibition
C[C@H]1CC=CC[C@H](c2cccc(Cl)c2)NC(=O)[C@@H](Cc2ccccc2)N(C)C(=O)c2ccccc2O1 (mixture of isomers)	-83.3%
Cc1ccc(S(=O)(=O)Nc2ccc3c(c2)CC(=O)N([C@H](C)CO)C[C@@H](C)[C@@H](CN(C)S(=O)(=O)c2ccccc2)O3)cc1	57.6% (active)
CC(C)NC(=O)N[C@H]1CC[C@H](CC(=O)NCCCN(C)C)O[C@@H]1CO	12%
CC(=O)N1[C@H](CO)[C@H](c2ccccc2)[C@@H]1CN(C(=O)c1ccccc1F)C(C)C	13%
Cc1cc(C(=O)Nc2ccc3c(c2)C(=O)N(C)[C@@H]2CC[C@@H](CC(=O)O)O[C@H]2CO3)no1	8.49%
O=C(C[C@H]1CC[C@@H](NC(=O)c2cccnc2)[C@@H](CO)O1)NCc1ccc(Cl)c(Cl)c1	26.4%
CCNC(=O)C[C@H]1CC[C@@H]2[C@H](COC[C@H](O)CN2C(=O)C2CCCC2)O1	-1.66%
O=C(c1cnccn1)N1C[C@@H]2N[C@H](C1)C2c1ccc(/C=C/c2ccccc2)cc1 (some centres not stated)	-30.1% and 19.5%
C[C@H](CO)N1C[C@H](C)[C@@H](CN(C)S(=O)(=O)c2cccs2)Oc2ccc(NC(=O)Nc3cccc4ccccc34)cc2C1=O	3.66%
COc1ccccc1S(=O)(=O)N1CC[C@@H]2[C@@H](CO)N(C)c3ccc(-c4cccc(C#N)c4)cc3[C@@H]21	32%
O=C(Nc1ccc(C(F)(F)F)cc1)Nc1ccc2c(c1)[C@@H]1C[C@H](CC(=O)N3CCc4ccccc4C3)O[C@@H](CO)[C@@H]1O2	-25%
Cc1ccc(S(=O)(=O)N2C[C@@H](O)COC[C@H]3O[C@@H](CC(=O)NCc4ccc5c(c4)OCO5)CC[C@@H]32)cc1	25.4%
CCNC(=O)c1cc2c(c(-c3cccc(-c4ccccc4F)c3)n1)[C@H](CCO)N(C(=O)CC1CC1)C2	-97.9%
C[C@@H]1CN([C@H](C)CO)C(=O)c2ccccc2-c2ccccc2CO[C@@H]1CN(C)Cc1ccc2c(c1)OCCN2C	68.3% (active)
C[C@H](CO)N1C[C@H](C)[C@H](CN(C)C(=O)Nc2ccc3c(c2)OCO3)Oc2c(NC(=O)c3nc4ccccc4s3)cccc2C1=O	14.1%
CN1C(=O)c2cc(NS(=O)(=O)c3ccccc3F)ccc2OC[C@@H]2O[C@@H](CC(=O)NC3Cc4ccccc4C3)CC[C@@H]21	108% (active)
CN1C(=O)c2cc(NC(=O)Cc3cccs3)ccc2OC[C@H]2O[C@H](CC(=O)NCCc3ccncc3)CC[C@@H]21	-70.9%
COc1ccccc1C#Cc1ccc([C@@H]2[C@@H](CO)N3CCCCN(C(=O)C4CCC4)C[C@H]23)cc1	4.8%
N#Cc1cccc(-c2ccc3c(c2)[C@@H]2[C@@H](CCN2S(=O)(=O)c2ccc(F)cc2)[C@H](CO)N3)c1	63% (active)
C[C@H](CO)N1C[C@H](C)[C@H](CN(C)Cc2ccc(Oc3ccccc3)cc2)OCc2ccccc2-c2ccccc2C1=O	59% (active)
CCS(=O)(=O)Nc1ccc2c(c1)C(=O)N(C)[C@H]1CC[C@H](CC(=O)N3CCN(C)CC3)O[C@H]1CO2	51.4% (active)

SMILES	inhibition
O=C(c1ccccc1F)N1CC[C@H]2[C@H](CO)Nc3ccc(Br)cc3[C@H]21	-3.54%
CN1CCN(C(=O)C[C@@H]2CC[C@H]3[C@@H](COc4ccc(NC(=O)C5CCOCC5)cc4C(=O)N3C)O2)CC1	51.1% (active)
O=C(C[C@H]1CC[C@H]2[C@@H](COC[C@@H](O)CN2C(=O)c2cccnc2)O1)NCC1CC1	6.53%
COc1ccc(CN(C)C[C@H]2Oc3ccc(NC(=O)Nc4ccc5c(c4)OCO5)cc3CC(=O)N([C@@H](C)CO)C[C@@H]2C)cc1	-64.7%
CC(C)(C)[S@@](=O)N1Cc2cc(C(=O)NCc3ccccn3)nc(-c3cccc(-c4ccccc4F)c3)c2[C@H]1CCO	-29.9%
O=C(C1CCOCC1)N1CC2(C1)[C@H](c1ccccc1)[C@@H](CO)N2C(=O)CC1CC1	-35.8%
COc1ccc2c3c(n(C)c2c1)[C@H](CO)N(C)CC31CCN(C(=O)NC(C)C)CC1	18.6%
CN(C)C(=O)c1cc2c(c(-c3cccc(C4=CCCCC4)c3)n1)[C@@H](CCO)N(S(C)(=O)=O)C2	-7.52%
C[C@@H]1CN([C@H](C)CO)C(=O)Cc2cc(NC(=O)C3CCCCC3)ccc2O[C@H]1CN(C)Cc1ccc(Cl)c(Cl)c1	-7.16%
C[C@@H]1CN([C@H](C)CO)C(=O)c2ccccc2-c2ccccc2CO[C@@H]1CN(C)Cc1cccc2c1OCCCO2	59.4% (active)
Cc1ccccc1-c1ccc([C@H]2[C@@H](CO)N3CCCCN(S(=O)(=O)Cc4ccccc4)C[C@H]23)cc1	-18.5%
C[C@@H]1CCCCO[C@@H](CN(C)C(=O)Nc2ccccc2)[C@H](C)CN([C@@H](C)CO)C(=O)c2cc(NC(=O)Nc3ccccc3)ccc2O1	16.9%
CO[C@H](CN(C)S(=O)(=O)c1ccc(C)cc1)[C@H](C)CN([C@@H](C)CO)S(=O)(=O)c1cccc(Cl)c1	1.44%
CO[C@@H]1CN(C)C(=O)c2cc(NC(=O)Nc3ccccc3F)ccc2OC[C@H](C)N(CCC(F)(F)F)C[C@H]1C	21%
CCC(=O)N1CC2(C1)[C@H](c1ccc(-c3ccc(F)cc3)cc1)[C@H](CO)N2C(C)=O	5.26%
CCCC(=O)Nc1ccc2c(c1)C(=O)N(C)C[C@H](OC)[C@@H](C)CN(C(=O)c1ccccn1)[C@@H](C)CO2	25.7%
C[C@@H]1CN([C@@H](C)CO)C(=O)c2ccccc2-c2ccccc2CO[C@H]1CN(C)C(=O)Nc1ccc(-c2ccccc2)cc1	73.6% (active)
CCCC(=O)N1CCC2(CC1)CN[C@H](CO)c1[nH]c3cc(OC)ccc3c12	2.25%
C[C@H](CO)N1C[C@H](C)[C@H](CN(C)Cc2ccc3c(c2)OCCN3C)OCc2ccccc2-c2ccccc2C1=O	-137%
CN1[C@H](C(=O)Nc2nccs2)[C@@H](CO)[C@@H]2Cn3c(ccc(-c4ccccc4F)c3=O)[C@@H]21	-2.79%
